Assay outcomes from PubChem.
This is a sample that favours compounds with a hit; in the whole collection about 3.8% have one here.
ELG1 DNA repair: ELG1-dependent DNA repair inhibition. HEK293T ELG1-luciferase reporter, luminescence, 16 h; DNA damage induced by 5-fluorouridine. Potency, µM (doses to about 46.1 µM), usual class: inhibitors. actives 2.3% (n = 330,000); note: nearly all actives have a fitted effect of over 55% in size
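Quantitative HTS, concentration-response format. 2,000 cells/well co-treated with 5-fluorouridine and compound, 16 hr in 5% CO2 at 37 °C; ONE-Glo luminescence read after 30 min.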
Nrf2 activator: activators of Nrf2 (ARE) signaling | AREc32 ARE-luciferase reporter (MCF7-derived line), luminescence, 24 h | Potency, µM (series often up to 46.1 µM), actives largely listed as activators | actives 0.31% (n = 410,000) | AID 624171; note: nearly all actives have a fitted effect of over 65% in size
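Quantitative high-throughput format: AREc32 reporter cells, 1000 per well, received compound by pin transfer and were incubated 24 hr at 37 deg C, 5% CO2, before Steady-Glo luminescence detection.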
A549 viability: A549 cytotoxicity, counter-screen for Nrf2 inhibitors; A549 ARE-Fluc cells, CellTiter-Fluor viability, 18-24 h; Potency, µM (titrated, usually from 46 µM), hits mostly inhibitors; actives 0.16% (n = 390,000); AID 504648
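A549 ARE_Fluc cells in 5% FBS OPTI-MEM were exposed to compounds in concentration-response for 18-24 h at 37 deg C. Viability was read by CellTiter-Fluor fluorescence (Ex 405/Em 525) after 30 min, before the luciferase read.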
Nrf2 block: inhibitors of Nrf2 signaling; A549 ARE-Fluc reporter, luciferase luminescence, 18-24 h; actives 2.1% (n = 360,000); Potency, µM (doses to about 46 µM), hits mostly inhibitors; note: nearly all actives have a fitted effect of over 60% in size
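Two sequential reads on A549 ARE_Fluc cells exposed to compound for 18-24 h: a CellTiter-Fluor fluorescence read for viability, then a luciferase luminescence read for Nrf2/ARE activity.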
mIDH1 inhibitor: blocks human mutant IDH1 R132H enzyme; O75874; AID 602179; actives 0.093% (n = 390,000); IDH1-R132H enzyme, NADPH consumption, diaphorase/resazurin fluorescence; Potency, µM (top dose mostly 76.6 µM), actives largely listed as inhibitors; note: nearly all actives have a fitted effect of over 65% in size
Target sequence (O75874 whole entry R132H, stated change not applied): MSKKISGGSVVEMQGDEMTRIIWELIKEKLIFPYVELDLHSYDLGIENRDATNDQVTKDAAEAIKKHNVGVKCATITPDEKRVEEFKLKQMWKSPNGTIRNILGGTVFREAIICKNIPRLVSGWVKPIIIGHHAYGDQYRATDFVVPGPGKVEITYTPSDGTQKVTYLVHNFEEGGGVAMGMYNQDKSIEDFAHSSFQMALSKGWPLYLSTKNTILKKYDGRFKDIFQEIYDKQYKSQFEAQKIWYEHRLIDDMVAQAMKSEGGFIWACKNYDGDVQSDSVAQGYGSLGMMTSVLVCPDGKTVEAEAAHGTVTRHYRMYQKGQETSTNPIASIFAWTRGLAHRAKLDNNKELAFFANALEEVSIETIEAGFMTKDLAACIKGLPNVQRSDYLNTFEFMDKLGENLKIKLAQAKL
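IDH1-R132H (0.5 ug/mL) preincubated 30 min with compound, then NADPH (0.016 mM) and alpha-KG (2 mM) added; 80 min at RT, pH 7.5. Remaining NADPH coupled via diaphorase/resazurin to fluorescence (540/590 nm); concentration-response curves normalized to no-enzyme control.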
A number is an active result; 0 = inactive; ? = inconclusive; - = not tested or not shown; ! = not active in a repeat; [ ] = dose if it differs, or a comment. Calls come from the whole dose curve; as a rule, active = well fitted curve in the direction sought with a large enough effect; inconclusive = small, poorly fitted or top-dose-only effect, or another doubt; inactive = no such curve, though single readings can be large; an effect the other way counts as inactive or inconclusive.

SMILES	ELG1 DNA repair	Nrf2 activator	A549 viability	Nrf2 block	mIDH1 inhibitor
CCOc1ccc(CCNC(=O)COC(=O)c2cc([N+](=O)[O-])ccc2N2CCOCC2)cc1OCC	18µM	0	0	0	0
c1ccc(-c2nnc(-c3ccccn3)c(-c3ccccn3)n2)nc1	0	0	0	0	0
CSc1ccc(CCNC(=O)CCc2c(C)nc3c(c(C)nn3-c3ccccc3)c2C)cc1	-	0	0	0	0
CCOC(=O)c1sc2ccccc2c1S(=O)(=O)N1CCN(c2cc(C)ccc2C)CC1	-	0	?	0	0
CC(C)N(C(=O)CSc1ccc(S(=O)(=O)N2CCCCC2)cn1)c1ccccc1	?	0	0	9.2µM	0
O=C(CN1C(=O)c2ccccc2S1(=O)=O)NCCSCc1c(F)cccc1Cl	0	0	0	0	0
Cc1ccc(C(=O)N(Cc2ccc(N(C)C)cc2)Cc2ccco2)cc1	-	0	0	?	-
Cc1ccc(NC(=O)C2CCCN(S(=O)(=O)c3cccc4cccnc34)C2)cc1Cl (stereo not drawn)	-	0	?	?	0
Clc1ccc(-c2csc(N/N=C/c3ccco3)n2)cc1	?	8.91µM	?	?	0
Cc1c(CCC(=O)O)c(=O)oc2cc(OCc3ccccc3Br)ccc12	0	0	0	21µM	0
O=C(Nc1ccc(Cl)cc1)c1cc(S(=O)(=O)N2CCOCC2)cs1	15µM	0	?	4.6µM	0
COc1ccc(C(=O)Nc2ccc(Cl)cc2C(=O)NCc2ccco2)cc1OC	16µM	0	?	21µM	0
O=C(/C=C/c1ccc2ccccc2n1)N1CCN(S(=O)(=O)c2ccccc2F)CC1	16.4µM	0	0	0	0
CCc1cccc(-n2c(=O)c3cccnc3n2CC(=O)Nc2c(C)cc(C)cc2C)c1	-	0	0	0	0
CC(C)CC(=O)/C(=C\c1ccc(Cl)cc1Cl)n1cncn1	21µM	0	0	0	0
CCCc1nc2ccc(NC(C)=O)cc2c(=O)n1Cc1cccc(Cl)c1	?	0[9.22 µM]	0	0	0
CC1=C(C(=O)OC2CCCCC2)C(c2ccc(F)cc2)NC(=O)N1 (stereo not drawn)	0	0	0	?	0
Cc1ccc(NC(=O)Nc2ncnc3nc[nH]c23)cc1	?	0	0	0	0
CCC(=NCCc1c(C)[nH]c2ccccc12)C1=C(O)CC(c2ccccc2)CC1=O (stereo not drawn)	8.2µM	0	0	0	0
CC(=O)c1c(C)[nH]c(C(=O)OCC(=O)Nc2cccc(S(=O)(=O)N3CCCC3)c2)c1C	?	0	0	14.6µM	0
CC(Sc1nc(N)c2c3c(sc2n1)CSC(C)(C)C3)C(=O)Nc1ccccc1 (stereo not drawn)	?	0	?	18µM	0
CCc1ccc(CN(C)C(=O)c2cc(COc3cccc4cnccc34)on2)cc1	?	0	0	0	0
Cc1ccc2nc(CSc3nnc(NC(=O)COc4ccccc4F)s3)cc(=O)n2c1	-	0	0	-	0
COc1ccc(-c2sc3ccc(N4CCOCC4)cc3c2C#CCO)cc1	5.2µM	0	0	16µM	0
O=C1CCc2cc(S(=O)(=O)Nc3cccnc3)ccc2N1	-	-	0	0	-
SMILES	ELG1 DNA repair	Nrf2 activator	A549 viability	Nrf2 block	mIDH1 inhibitor
O=C(N/N=C(\c1ccccc1)c1ccccn1)c1ccccc1Cl	?	?	0	?	0
CC(Oc1cccc(Cl)c1)C(=O)Nc1nc(-c2ccccn2)cs1 (stereo not drawn)	?	?	?	16µM	0
CC(C)CNc1nc2c(c(=O)n(C)c(=O)n2C)n1Cc1cccc(Br)c1	?	0	0	-	0
Oc1c(N=NC(=S)Nc2ccccc2F)c2ccccc2n1Cc1ccc(F)cc1	5.17µM	0	0	0	0
O=C1C2C3c4ccccc4C(c4ccccc43)C2c2nc3ccccc3n21 (stereo not drawn)	16µM	0	0	0	0
COCCCNc1nc2ccccc2nc1NS(=O)(=O)c1cc(Cl)ccc1Cl	0	0	0	21µM	0
Cc1nc2cccnc2n1C1CCN(S(=O)(=O)c2ccc(C(C)C)cc2)CC1	-	0	?	-	0
CCc1ccccc1NC(=O)Cn1c(=O)n(-c2ccc(CC(=O)NCC3CCCO3)cc2)c(=O)c2ccccc21 (stereo not drawn)	0	0	0	0	0
CN1c2ccsc2/C(=N/Nc2ccc(F)cc2)CS1(=O)=O	?	13µM	0	?	0
CCSc1nnc(NC(=O)C(C)(C(F)(F)F)C(F)(F)F)s1	?	0	?	16µM	0
Cc1ccc(CNC(=O)CCS(=O)(=O)c2cc3c(cc2Cl)NC(=O)CO3)cc1	0	0	0	25.9µM!	0
COc1cc(C(=O)ON=C2C3CC4CC(C3)CC2C4)cc(OC)c1OC	23.1µM	0	?	0	0
CCOC(=O)c1sc2nc(C)nc(N3CCN(S(=O)(=O)c4ccccc4)CC3)c2c1C	23µM	0	0	0	0
COc1ccccc1CNC(=O)c1cccn1-c1nnc(N2CCCC2)s1	-	0	0	?	0
O=[N+]([O-])c1cccc(-c2ccc(C(=S)N3CCOCC3)o2)c1	?	?	0	?	0
COc1ccc(-c2nc3ccccc3nc2-c2ccc(OC)c(OC)c2)cc1OC	0	0	0	?	0
Cc1ccc(OCc2nnc(SCC(=O)c3ccccc3)n2-c2ccccc2)cc1	23µM	0	0	?	0
Cn1c(=O)c2c(nc(SCCCC#N)n2Cc2c(F)cccc2Cl)n(C)c1=O	16µM	0	0	0	0
COc1ccc(CN(C(=O)Cc2c[nH]c3ccccc23)C(C(=O)NC2CCCCC2)c2ccc(C)o2)cc1 (stereo not drawn)	20.6µM	0	?	11.6µM	0
c1nc(NCC2CCCO2)c2ccc(-c3ccc4c(c3)OCO4)cc2n1 (stereo not drawn)	-	-	0	?	-
CCN(C(=O)COC(=O)c1c(C)nn(-c2ccccc2)c1C)C1CCS(=O)(=O)C1 (stereo not drawn)	?	0	0	?	0
COc1ccc(C)cc1NC(=O)C1CCCN(S(=O)(=O)c2ccc(-n3cnnn3)cc2)C1 (stereo not drawn)	?	0	0	?	0
